Laboratory results reported in PubChem BioAssay.
Calls of active or inactive are those of the source. Unless noted, the rule behind the calls is not given here.

Experiments:
[1] = liver-stage malaria parasite load reduction – cell-based, known kinase inhibitor set, luminescence, hepatoma host viability (AID 624392); settings: Plasmodium liver stage in hepatoma cells, luciferase luminescence, concentration not given here; liver cell % of control: measured here: host liver cell viability; parasite % of control: stronger effect = lower value;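 note: infected cells incubated roughly two days before readout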
[2] = altered dexamethasone sensitivity, NF-kB reporter, cell-based, luciferase, IL-1B stimulus (AID 624486); settings: IL-1B + dexamethasone, luminescence; percent of negative control (+Dex): actives lie on both sides, concentration not given here; z-score: measured here: IL-1B alone, no Dex;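 for percent of negative control (+Dex): 100% = mean signal of vehicle control wells on the plate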
[3] = C. elegans survival during P. aeruginosa infection – whole organism (AID 651566);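 note: tested at 14 µM; sign flipped so higher z means a lower ratio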; settings: C. elegans killed by P. aeruginosa, survival ratio
[4] = pro-inflammatory signaling induction in mouse macrophages – cell-based, murine, luminescence (AID 652131); settings: murine macrophage pro-inflammatory reporter, stronger effect = higher value
[5] = target: Cellular tumor antigen p53 (Homo sapiens) (UniProt P04637); test: GFP-p53 level modulators in HPV16+ cells – imaging, known kinase inhibitor set, EGFP/DsRed ratio (AID 1053116); settings: GFP-p53 stability, stronger effect = higher value; EGFP object count: measured here: GFP-p53 positive objects count;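 note: cells exposed to compounds for 24 h at 37 °C before reading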
[6] = inducers of IRF3 signaling, differentiated THP-1 – cell-based, PMA-stimulated THP-1, luminescence (AID 1053176); settings: PMA-differentiated THP-1, IRF3 reporter luminescence; stronger effect = higher value
[7] = MELAS cybrid and Rieske KO viability enhancers – cell-based, MELAS cybrids, Rieske KO mouse fibroblasts, CellTiter-Glo, primary screen (AID 1508586;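 active = mean z-score across replicates of 1.96 or higher in either the MELAS or the Rieske mutant cell line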;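 note: z relative to plate mean and SD of compound and empty wells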); settings: low glucose
[8] = MELAS cybrid survival, CellTiter-Glo 48 h, stronger effect = higher value
[9] = Rieske KO mouse fibroblast survival, CellTiter-Glo 72 h

Cellular tumor antigen p53 (Homo sapiens), sequence (P04637 whole entry, looked up): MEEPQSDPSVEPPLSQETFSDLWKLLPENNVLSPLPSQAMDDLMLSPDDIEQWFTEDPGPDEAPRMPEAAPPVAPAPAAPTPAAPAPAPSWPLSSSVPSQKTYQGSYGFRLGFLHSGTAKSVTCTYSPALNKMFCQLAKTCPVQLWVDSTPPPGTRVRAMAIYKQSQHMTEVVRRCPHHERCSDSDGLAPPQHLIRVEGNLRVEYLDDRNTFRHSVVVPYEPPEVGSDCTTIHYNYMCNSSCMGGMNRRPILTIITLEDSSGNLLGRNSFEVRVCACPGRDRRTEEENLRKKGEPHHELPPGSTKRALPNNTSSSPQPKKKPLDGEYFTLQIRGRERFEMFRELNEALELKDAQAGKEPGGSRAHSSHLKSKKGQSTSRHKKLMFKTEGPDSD

## O/N=C1/CCc2cc(-c3nc(C4CCNCC4)[nH]c3-c3ccncc3)ccc21
[1]
  liver cell % of control: 105%
  parasite % of control: 174% (inactive)
[2]
  percent of negative control (+Dex): 128% (inactive)
  z-score: 0.995
[3]
  z-score: 0.24 (inactive)
[4]
  z-score: 3.12 (inactive)
[5]
  EGFP object count: 1
  EGFP/DsRed ratio: 0.00487 (inactive)
[6]
  fraction signal: 0.001 (inactive)
[7]; [8]
  z-score: -1.26 (inactive)
[7]; [9]
  z-score: -0.635

## CCn1c(-c2nonc2N)nc2c(C#CC(C)(C)O)nc(CN3CCCC3)cc21
[1]
  liver cell % of control: 107%
  parasite % of control: 162% (inactive)
[2]
  percent of negative control (+Dex): 85.5% (inactive)
  z-score: -0.04
[3]
  z-score: -0.175 (inactive)
[4]
  z-score: 0.541 (inactive)
[5]
  EGFP object count: 4
  EGFP/DsRed ratio: 0.0701 (inactive)
[6]
  fraction signal: 0.0045 (inactive)
[7]; [8]
  z-score: -0.869 (inactive)
[7]; [9]
  z-score: 0.697

## Fc1cccc(COc2ccc(Nc3ncnc4sc(-c5ccco5)cc34)cc2Cl)c1
[1]
  liver cell % of control: 85.8%
  parasite % of control: 129% (inactive)
[2]
  percent of negative control (+Dex): 89% (inactive)
  z-score: -0.11
[3]
  z-score: 0.87 (inactive)
[4]
  z-score: -0.392 (inactive)
[5]
  EGFP object count: 4.5
  EGFP/DsRed ratio: 0.122 (inactive)
[6]
  fraction signal: -0.0105 (inactive)
[7]; [8]
  z-score: -0.906 (inactive)
[7]; [9]
  z-score: -0.52

## CC1=C(C(=O)Nc2ccc3[nH]ncc3c2)C(c2ccc(F)cc2)N=C(c2ccc(C(F)(F)F)nc2)N1 (stereo unspecified)
[1]
  liver cell % of control: 102%
  parasite % of control: 138% (inactive)
[2]
  percent of negative control (+Dex): 86% (inactive)
  z-score: -1.21
[3]
  z-score: 0.02 (inactive)
[4]
  z-score: 0.13 (inactive)
[5]
  EGFP object count: 2
  EGFP/DsRed ratio: 0.0614 (inactive)
[6]
  fraction signal: -0.004 (inactive)
[7]; [8]
  z-score: -0.75 (inactive)
[7]; [9]
  z-score: -0.3

## COc1cc(N2CCN(C(C)C)CC2)ccc1Nc1nc(Nc2ccc(F)cc2C(N)=O)c2cc[nH]c2n1
[1]
  liver cell % of control: 64.4%
  parasite % of control: 792% (inactive)
[2]
  percent of negative control (+Dex): 70% (inactive)
  z-score: -2.39
[3]
  z-score: 0.205 (inactive)
[4]
  z-score: 0.179 (inactive)
[5]
  EGFP object count: 4
  EGFP/DsRed ratio: 0.221 (inactive)
[6]
  fraction signal: 0.001 (inactive)
[7]; [8]
  z-score: 2.96 (active)
[7]; [9]
  z-score: 7.03

## CNC(=O)c1cccc(C#Cc2cncnc2Nc2ccc(OCc3cccc(F)c3)c(Cl)c2)c1
[1]
  liver cell % of control: 105%
  parasite % of control: 143% (inactive)
[2]
  percent of negative control (+Dex): 78% (inactive)
  z-score: -0.47
[3]
  z-score: 0.59 (inactive)
[4]
  z-score: -0.769 (inactive)
[5]
  EGFP object count: 1
  EGFP/DsRed ratio: 0.0111 (inactive)
[6]
  fraction signal: 0.003 (inactive)
[7]; [8]
  z-score: -1.16 (inactive)
[7]; [9]
  z-score: -0.232
